{"source": "PubChem BioAssay AID651635", "about": "(National Center for Advancing Translational Sciences (NCATS), 2012)", "note": "Out of some 400,000 compounds screened, about 1,900 (0.47%) were called active. Where a call stands in place of a potency, no number is given. Roughly 14% stayed inconclusive and do not appear here. The call rests on the fitted dose curve; in most records, active means well fitted cell-killing curve with a large enough effect; inconclusive means small, poorly fitted or top-dose-only effect, or effect the other way; inactive means no such curve, though single readings can be large or run the other way. The full list was thinned out, with actives kept by preference. Potency means the concentration at half of the fitted maximal effect.", "data": [{"assay": "Viability Counterscreen for Primary qHTS for Inhibitors of ATXN expression; further: nearly all actives have a fitted effect of over 40% in size", "details": "S2 cells (HEK-293 line with an ATXN2-luciferase reporter) viability, CellTiter-Fluor protease fluorescence, 24 h; series mostly up to 56.7 µM", "text": "Spinocerebellar ataxia type 2 (SCA2) is a multisystem neurodegenerative disease caused by a dominantly-acting mutation leading to expansion of a polyQ domain in the ataxin-2 protein (ATXN2). SCA2 patients develop progressive ataxia and later lose function in other neuronal systems. Prominent parkinsonian signs develop in some patients. Similar to many neurodegenerative disorders, no symptomatic or disease-modifying treatments are known.\nThe primary objective of the proposed research is to identify compounds inhibiting ATXN2 expression and to test them for efficacy in SCA2 mouse models. To this end, we have developed a cell-based assay paired with an in vivo mouse model using identical luciferase expression constructs. This approach takes advantage of an ATXN2-luciferase transgene, with the luciferase gene flanked by the upstream and downstream portions of the ATXN2 gene. This primary assay was tested against the NIH Molecular Libraries Small Molecule Repository (MLSMR).\nNIH Chemical Genomics Center [NCGC]\nNIH Molecular Libraries Probe Centers Network [MLPCN]\nAssay Submitter (PI): Daniel Scoles, University of Utah\nPROTOCOL TABLE (as described by Inglese J, Shamu CE and Guy RK. 2007)\nSEQUENCE No. (e.g., 1, 2, 3, etc.); […] (e.g., Cells, Incubation, Reagent, etc.); VALUE; DESCRIPTION.\n1; Cells; 4 uL; white, solid bottom, 1536-well Greiner assay plate.\n2; Incubation; 2 hr; 37 degree C in 5% humidified CO2.\n3; Compounds; 23 nL; Kalypsis pintool (Wako USA) equipped with a 1536-well pin head.\n4; Incubation; 24 hr; 37 degree C in 5% humidified CO2.\n5; Reagent; 1 uL; Gly-Phe-7-Amino-4-trifluoromethylcoumarin.\n6; Incubation; 30 min; 37 degree C in 5% humidified CO2.\n7; Detection; Fluorescence; ViewLux plate reader (PerkinElmer).\n8; Reagent; 3 uL; SteadyGlo luciferase solution (Promega).\n9; Incubation; 5 min; room temperature.\n10; Detection; Luminescence; ViewLux plate reader (PerkinElmer).\nNOTES (numbers refer to Sequence numbers above)\n1. S2 cells expressing ATXN2-luciferase reporter were suspended in phenol-red free DMEM and dispensed in assay plates using a Multidrop Combi dispenser (Thermo Fisher Scientific).\n2. Assay plates were incubated. Evaporation was prevented by covering assay plates with metal lids containing holes to allow gas diffusion.\n3. […] Vehicle-only plates, with DMSO being pin-transferred to columns 5-48, were inserted uniformly at the beginning and the end of each library to monitor and record any shifts in assay performance.\n5. 125 uM Gly-Phe-7-Amino-4-trifluoromethylcoumarin (MP Biomedicals) working concentration was used at a final concentration of 25 uM.\n7. To assess cell viability; the assay plates were read using the ViewLux high-throughput CCD imager (PerkinElmer), wherein single end-point fluorescence measurement was acquired (excitation 405/10; emission 540/25 nm).\n8. Detection reagent SteadyGlo Luciferase (Promega) was added to the assay plate.\n10. Luminescence is then measured on the ViewLux imager equipped with a clear emission filter using a 2 sec exposure. All screening operations were performed on a fully integrated robotic system (Kalypsys) containing one RX-130 and two RX-90 anthropomorphic robotic arms (Staubli).\nInglese J, Shamu CE and Guy RK, Reporting data from high throughput screening of small molecule libraries, Nature Chemical Biology, 2007, 3(8): 438-441. doi.org/10.1038/nchembio0807-438.", "values": [{"smiles": "Cc1ccc(CN2CC(N3CCC(Cc4ccccc4)CC3)CS2(=O)=O)cc1", "note": "(configuration not stated)", "Potency": "inactive"}, {"smiles": "CCOC(=O)c1scc(-c2ccccc2)c1S(=O)(=O)Nc1ccccc1F", "Potency": "inactive"}, {"smiles": "CC1=Nn2c(nnc2-c2ccccc2)SC1", "Potency": "inactive"}, {"smiles": "CCOC(=O)c1c(-c2ccc(-c3ccccc3)cc2)csc1NC(=O)CCC(=O)O", "Potency": "inactive"}, {"smiles": "CN1CCN(c2ccc(NC(=O)c3cc(Cl)c4c(c3)OCCO4)cc2)CC1", "Potency": "inactive"}, {"smiles": "O=C(Nc1ccccc1Cl)/C(Cl)=C(\\Cl)S(=O)c1ccccc1", "note": "(configuration not stated)", "Potency": "3.55 µM (active)"}, {"smiles": "S=C(NCCCc1ccccc1)Nc1ccc(Br)cc1", "Potency": "inactive"}, {"smiles": "O=C(COC(=O)CCc1c[nH]c(=O)[nH]1)Nc1ccccc1Cl", "Potency": "inactive"}, {"smiles": "CO[C@H]1[C@@H](O)[C@H](N)[C@@H](O[C@H]2O[C@H]([C@H](C)N)CC[C@H]2N)[C@H](O)[C@@H]1N(C)C(=O)CN", "Potency": "inactive"}, {"smiles": "COc1ccccc1-c1nnc2n1N=C(c1ccc(OC(F)F)c(OCC3CC3)c1)CS2", "Potency": "inactive"}, {"smiles": "CO[C@H]1[C@H](NC(=O)C(C)C)c2ccccc2C12CCN(Cc1cnc(N(C)C)s1)CC2", "Potency": "inactive"}, {"smiles": "CCc1ccc2c(c1)C1(NN=C(c3ccccc3)S1)C(=O)N2", "note": "(configuration not stated)", "Potency": "3.16 µM (active)"}, {"smiles": "NCCCNC(=S)NCCCN(Cc1ccc(Cl)cc1)c1ccc(Br)cn1", "Potency": "35.5 µM (active)"}, {"smiles": "COC(=O)c1c(OCc2ccc(F)cc2)cc(=O)n2c1CCN(Cc1ccc3cccnc3c1)CC2", "Potency": "inactive"}, {"smiles": "C=CC(=O)Nc1ccc(Nc2ccnc(Nc3ccc(N4CCN(C)CC4)cc3)n2)cc1", "Potency": "14.1 µM (active)"}, {"smiles": "O=C(/C=C/c1ccc(Cl)cc1)Nc1ccc(Br)cn1", "Potency": "inactive"}, {"smiles": "Cc1ccccc1-c1csc(C(O)c2cccc(Cl)c2)n1", "note": "(configuration not stated)", "Potency": "inactive"}, {"smiles": "COc1ccc(C2=Nn3c(nnc3-c3ccccc3OC)SC2)cc1OC1CCCC1", "Potency": "15.8 µM (active)"}, {"smiles": "COc1ccc(C2(Nc3cccc(F)c3)C(=O)c3ccccc3C2=O)cc1", "Potency": "inactive"}, {"smiles": "COc1ccc(CCNC(=O)c2ccc(-n3c(C)cc4c3CCCC4)cc2)cc1OC", "Potency": "inactive"}, {"smiles": "O=C(Nc1cccc2cccnc12)c1ccc2sc([C@H]3C[C@H](O)[C@@H](CO)O3)nc2c1", "Potency": "inactive"}, {"smiles": "Cc1cccc(N2CCN(c3ccc(NC(=O)/C=C\\C(=O)O)cc3)CC2)c1", "Potency": "inactive"}, {"smiles": "CC(C)C(=O)NC(C)c1nnc2n1CCN(Cc1cccc3ncccc13)CC2", "note": "(configuration not stated)", "Potency": "inactive"}, {"smiles": "CCCS(=O)(=O)c1ncc(Cl)c(C(=O)Nc2scc(-c3ccccc3)c2C(=O)OCC)n1", "Potency": "15.8 µM (active)"}, {"smiles": "CN(C)CCNC(=O)c1cccc(-c2cnc3c(NC=O)cc(-c4cccc(C(F)(F)F)c4)cn23)c1", "Potency": "inactive"}, {"smiles": "NC(=O)C1(Nc2ccccc2Cl)CCCC1", "Potency": "inactive"}, {"smiles": "Cc1ccc(C)c(C(O)c2ncc(-c3cccc4ccccc34)[nH]2)c1", "note": "(configuration not stated)", "Potency": "inactive"}]}]}
